# System: PIK3CB
# 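Note: kd values determined as follow-up on hits from a single-replicate KINOMEscan panel screen.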
row,Compound,Kd
1,O=c1cc(N2CCOCC2)nc2n(Cc3cccc(C(F)(F)F)c3)ccn12 [GSK2297543],140 nM
2,Cc1cn2c(=O)cc(N3CCOCC3)nc2n1Cc1cccc(Cl)c1Cl [GSK2334006],2.4 nM
3,COc1ccc(S(=O)(=O)NC2CCN(c3cc(C)nc(Nc4cccc(C#N)c4)n3)CC2)cc1.O=C(O)C(F)(F)F [GSK1653539],> 10000 nM
4,N#Cc1c(N2CCOCC2)sc(-c2ccn[nH]2)c1-c1ccc(Cl)cc1,750 nM
5,O=c1cc(N2CCOCC2)nc2n(Cc3cccc(F)c3)ccn12 [GSK2297430],55 nM
6,[2H]C([2H])(c1cccc(C(F)(F)F)c1C)n1ccn2c(=O)nc(N3CCOCC3)cc12 [GSK2336394],51 nM
7,Cc1cccc(Cn2ccn3c(=O)cc(N4CCOCC4)nc23)c1 [GSK2297542],23 nM
8,O=c1cc(N2CCOCC2)nc2n(Cc3cccc(Cl)c3Cl)c(C3CC3)nn12 [GSK2358994],0.94 nM
9,O=c1cc(N2CCOCC2)nc2n(Cc3cccc4ccccc34)ccn12 [GSK2333389],2.9 nM
10,Cc1c(Cn2c(C)nn3c(=O)cc(N4CCOC(C)C4)nc23)cccc1C(F)(F)F (stereo not drawn) [GSK2344444],0.67 nM
11,COc1ccc(COc2cc(-n3cnc4ccccc43)sc2C(N)=O)cc1 [GSK1024304],> 10000 nM

# System: PIK3CD
row,Compound,Kd
1,Cc1cn2c(=O)cc(N3CCOCC3)nc2n1Cc1cccc(Cl)c1Cl [GSK2334006],120 nM
2,O=c1cc(N2CCOCC2)nc2n(Cc3cccc(Cl)c3Cl)c(C3CC3)nn12 [GSK2358994],820 nM
3,O=c1cc(N2CCOCC2)nc2n(Cc3cccc4ccccc34)ccn12 [GSK2333389],150 nM
4,Cc1c(Cn2c(C)nn3c(=O)cc(N4CCOC(C)C4)nc23)cccc1C(F)(F)F (stereo not drawn) [GSK2344444],80 nM

# From article PMC5540273 (PLoS ONE, 2017)
